PubChem BioAssay (NCI)
This is part of a sample that, as a whole, favours compounds with a hit. Of some 83,000 tested, about 20% had one in any assay.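 Single-dose data. Exposure time 48 hours. Values below 10 considered active.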 Activity calls are given as the source filed them.

System: MDA-MB-468 breast
Experiment: NCI-60 one-dose screen, 48 h (100 = growth as untreated, 0 = no growth, -100 = all killed)
Settings: 10 µM unless noted

Structure (SMILES)	growth
C=C(C)[C@@H]1CC[C@]2(C(=O)N3CCN(C)CC3)CC[C@]3(C)[C@H](CC[C@@H]4[C@@](C)(CCC(=O)O)[C@H](C(=C)C)CC[C@]43C)[C@@H]12	90.1% (inactive)
CC(C)CCCC(=O)O	90.8% (inactive)
CC(C)(C)c1ccc(OP(=S)(N/N=C/c2ccccc2O)Oc2ccc(C(C)(C)C)cc2)cc1	35.4% (inactive)
COc1cc2c3c(n(CCCN4CCCC4)c(=O)c2cc1OC)-c1cc2c(cc1C3=O)OCO2	84.1% (inactive)
O=C1c2ccccc2C(=O)N1c1ccccc1	108% (inactive)
COc1cccc(-c2nc3sccn3c2-c2ccnc(NCCCNS(=O)(=O)c3ccccc3)c2)c1	1.62% (active)
COc1ccc(-c2oc3cc(O)cc(O)c3c(=O)c2OC)cc1O	-3.48% (active)
Cn1c([N+](=O)[O-])cnc1C=C1C(=O)c2ccccc2C1=O	51.3% (inactive)
Cc1ccc(S(=O)(=O)NCCNc2nc(Nc3ccc(N4CCN(C)CC4)cc3)nc3ccsc23)cc1	94.1% (inactive)
Cc1ccc(C2CC(c3cccc(Nc4ccncc4)c3)=Nc3c(N)nc(N)nc3N2)cc1 (stereo not given)	60.2% (inactive)
O=C(O)c1ccc2c(c1Sc1ccccc1)C(=O)c1ccccc1C2=O	97.9% (inactive)
CCN(CC)c1ccc2c(cc1=O)[C@@H](NC(C)=O)CCc1cc(OC)c(OC)c(OC)c1-2	36.9% (inactive)
C[C@@H]1C(=O)[C@@H]2C[C@@H](O)[C@@H](O)C[C@]2(C)[C@H]2CC[C@@]3(C)C(=C12)CC[C@@H]3[C@@](C)(O)[C@H](O)CCC(C)(C)O	103% (inactive)
Cc1cc2nc3[nH]c4ccccc4c3nc2cc1C	97.5% (inactive)
COc1ccc(-c2nn(-c3ccccc3)cc2/C=C2\SC(=O)NC2=O)cc1	107% (inactive)
O=C1c2ccccc2C(=O)c2c1oc1c2c(=O)[nH]c2ccccc21	-8.43% (active)
CCOC(=O)c1nn(C2CCCCO2)c2ccc(NC(=O)Cn3nnc4ccccc43)cc12 (stereo not given)	105% (inactive)
CN1C(=O)C(=Cc2coc3ccc(Br)cc3c2=O)C(=O)N(C)C1=O	102% (inactive)
COC(=O)c1cnc2c(c1)Oc1ccc(Cl)cc1-c1cc(C)nn1-2	92% (inactive)
NC1=C(Cl)C(=O)c2ccc(S(N)(=O)=O)cc2C1=O	-92.4% (active)

Structure (SMILES)	growth
COc1cccc(/C=C2\COc3ccc(-c4ccccc4)cc3C2=O)c1	7.82% (active)
Clc1nc(Oc2ccccc2)nc(-c2cn(-c3ccccc3)c3ccccc23)n1	88.2% (inactive)
O=C(O)COc1ccccc1F	93.5% (inactive)
CCOc1ccc(S(=O)(=O)Nc2ccc3c(c2)N(S(=O)(=O)CC)CCC3)cc1	85.4% (inactive)
CNCCCNc1nc2ccccc2c2c(=O)c3cc(OC)ccc3sc12	24.8% (inactive)
Cc1ccc(C2SCC(=O)N2Cc2ccccc2)cc1 (stereo not given)	87.3% (inactive)
Clc1ccc2c(NCCCNc3nc(-n4ccnc4)nc4ccccc34)ccnc2c1	53.3% (inactive)
Nc1nc2c([nH]1)c1[nH]c3ccccc3c1c1[nH]c3ccccc3c21	-57.2% (active)
CCOC(=O)C(CC)n1c(=O)c2cc(OC)c(OC)cc2c2cnc3[nH]ccc3c21 (stereo not given)	84.2% (inactive)
Cc1cc(O)c(C2=NN(c3ccc(S(N)(=O)=O)cc3)C(c3ccc(Cl)cc3)C2)c(C)c1Cl (stereo not given)	43.7% (inactive)
Nc1c(C(=O)Nc2ccccn2)sc2nc3c(cc12)C(=O)CCC3	7.45% (active)
Cc1ccc(S(=O)(=O)N(c2ccc(Cl)cc2)c2ccc(Br)cc2C(=O)O)cc1	95.9% (inactive)
Cc1ccc(N)cc1[N+](=O)[O-]	115% (inactive)
CCN1C(=O)N(CC)C2C1NN=c1s/c(=C\c3cccc(F)c3)c(=O)n12 (stereo not given)	-21.8% (active)
CC(C)(C)OC(=O)N1CCc2c(sc3ncnc(N/N=C/c4cccc(Br)c4)c23)C1	52.2% (inactive)
CCCCCCNC(=O)Nc1ncnc2c1ncn2-c1ccccc1	105% (inactive)
O=C1c2c(c3c4cc(Br)ccc4[nH]c3c3ccc4ccccc4c23)C(=O)N1CCO	100% (inactive)
COc1ccc(-c2nc(/C=C3\SC(=NCc4ccccc4)NC3=O)c3ccccn23)cc1	-56.9% (active)
O=[N+]([O-])c1cccc(-c2ncc(-c3ccc(Cl)cc3Cl)[nH]2)c1	47.6% (inactive)
COC(=O)c1c(C)nc(C)c2c1C(=O)C(Br)=C(NCCCCO)C2=O	29.5% (inactive)
